This is an account of results in PubChem BioAssay (EPA / NIEHS).

The structures appear in SMILES notation. Records with an inconclusive call do not appear. Activity calls are given as the source filed them. The calls were made as follows: active = hit-call score of the fitted dose curve at least 0.9, where 1 is the maximum; inconclusive = response in the unintended direction; inactive = score below 0.9.

Chain of Cellular tumor antigen p53 (Homo sapiens) (P04637 whole entry, looked up): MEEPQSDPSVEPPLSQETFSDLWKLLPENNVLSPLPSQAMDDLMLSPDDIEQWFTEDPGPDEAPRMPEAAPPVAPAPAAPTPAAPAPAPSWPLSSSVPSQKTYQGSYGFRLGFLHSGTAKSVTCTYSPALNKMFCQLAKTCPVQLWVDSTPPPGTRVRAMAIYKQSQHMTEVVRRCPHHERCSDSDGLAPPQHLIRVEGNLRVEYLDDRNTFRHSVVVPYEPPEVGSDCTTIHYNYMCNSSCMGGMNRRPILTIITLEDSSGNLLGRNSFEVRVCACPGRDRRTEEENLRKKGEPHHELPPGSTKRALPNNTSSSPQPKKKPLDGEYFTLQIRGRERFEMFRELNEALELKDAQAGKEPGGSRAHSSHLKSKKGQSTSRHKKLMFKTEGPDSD

The first test concerns the target Cellular tumor antigen p53 (Homo sapiens) (UniProt P04637). In words: TOX21_p53_BLA_p3_ratio: Tox21 HCT-116 p53 Agonism Beta-lactamase Assay, Ratio, Phase 3 (AID 2283596). A digest of the protocol:
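Cells were seeded at 4000/well, rested 5 h at 37C, then dosed with DMSO compound solutions (217-fold dilution) for 16 h. CCF4-AM substrate was loaded for 2 h at room temperature, and the 460/530 nm emission ratio was fitted for gain of signal versus DMSO.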
As for `CCCCOC(=O)c1ccccc1`, the result was inactive.
For the compound `CCCCN1C(=O)[C@@H]([C@H](O)C2CCCCC2)NC(=O)C12CCN(Cc1ccc(Oc3ccc(C(=O)O)cc3)cc1)CC2`, the AC50 (usually the concentration at which the activity in the assay is half-maximal) is 48.8 µM (active).
Take `C=CN1CCCC1=O`: the outcome was inactive.
On the same count and under the same terms, the result for `CC(=O)c1ccccc1` reads “inactive”; that for `CCc1ccc(O)c(C(C)(C)C)c1`, “inactive”; that for `c1ccc2cc3ccccc3cc2c1`, “inactive”.
Same read-out and setting: the value for `OC(CCl)CCl` was “inactive”; that for `c1ccc2ncccc2c1` was “inactive”; that for `OC(Cn1cncn1)(Cn1cncn1)c1ccc(F)cc1F` was “inactive”.
For the compound `O=C1CN(N=Cc2ccc([N+](=O)[O-])o2)C(=O)N1`, the result was inactive.
The same measure, in the same setting: the result for `CCCCC(CC)C(=O)OCCOCCOCCOC(=O)C(CC)CCCC` (configuration not stated) reads “inactive”.

Test system in another test: not listed separately
In words: TOX21_p53_BLA_p4_viability: Viability Assessment in the Tox21 HCT-116 p53 Agonism Beta-lactamase Assay, Phase 4 (AID 2283597).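 Also: hits lower the luminescence signal meaning cytotoxicity.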 Put shortly:
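4000 HCT116 cells per well; 5 h attachment; compounds from DMSO, 217-fold dilution; 16 h at 37C. Then CCF4-AM, 2 h RT, followed by CellTiter-Glo, 30 min RT, luminescence. Decrease = cytotoxicity.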
As to `CCCCN1C(=O)[C@@H]([C@H](O)C2CCCCC2)NC(=O)C12CCN(Cc1ccc(Oc3ccc(C(=O)O)cc3)cc1)CC2`, the result was inactive.
Still for that read-out and setting: the result for `C=CN1CCCC1=O` reads “inactive”; that for `CC(=O)c1ccccc1`, “inactive”.
Turning to `CCc1ccc(O)c(C(C)(C)C)c1`, the AC50 was 79.1 µM (active).
Take `c1ccc2cc3ccccc3cc2c1`: the outcome was inactive.
For `OC(CCl)CCl`, the compound was called inactive.
As for `c1ccc2ncccc2c1`, the compound was classed as inactive.
Same read-out and setting: the result for `OC(Cn1cncn1)(Cn1cncn1)c1ccc(F)cc1F` reads “inactive”.
The same measure, in the same setting: the value for `O=C1CN(N=Cc2ccc([N+](=O)[O-])o2)C(=O)N1` was “inactive”.
With `CCCCC(CC)C(=O)OCCOCCOCCOC(=O)C(CC)CCCC` (configuration not stated), the result was inactive.
On the same count and under the same terms, the value for `NNC(=O)c1ccncc1` was “inactive”.

A further test deals with Cellular tumor antigen p53 (Homo sapiens) (UniProt P04637). In words: TOX21_p53_BLA_p5_ratio: Tox21 HCT-116 p53 Agonism Beta-lactamase Assay, Ratio, Phase 5 (AID 2283599). A digest of the protocol:
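Beta-lactamase reporter ratio (blue 460 nm over green 530 nm, 405 nm excitation) after 2 h CCF4-AM loading, in HCT-116 cells exposed 16 h at 37 C to compounds pinned at 217-fold dilution. Increases relative to DMSO baseline scored.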
Regarding `CCCCN1C(=O)[C@@H]([C@H](O)C2CCCCC2)NC(=O)C12CCN(Cc1ccc(Oc3ccc(C(=O)O)cc3)cc1)CC2`, the AC50 was 63.7 µM (active).
Take `C=CN1CCCC1=O`: the result was inactive.
`CC(=O)c1ccccc1`: the result was inactive.
Same read-out and setting: the value for `c1ccc2cc3ccccc3cc2c1` was “inactive”; that for `OC(CCl)CCl` was “inactive”; that for `c1ccc2ncccc2c1` was “inactive”.
Same read-out and setting: the result for `OC(Cn1cncn1)(Cn1cncn1)c1ccc(F)cc1F` reads “inactive”.
On to `O=C1CN(N=Cc2ccc([N+](=O)[O-])o2)C(=O)N1`, for which the outcome was inactive.

Test system in the next test: not listed separately
In words: TOX21_p53_BLA_p5_viability: Viability Assessment in the Tox21 HCT-116 p53 Agonism Beta-lactamase Assay, Phase 5 (AID 2283600). Put shortly:
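Decreased CellTiter-Glo luminescence denotes lost viability. Exposure: 16 h at 37C, 5% CO2, with compounds from DMSO stocks diluted 217-fold in wells of 4000 cells.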
With `CCCCOC(=O)c1ccccc1`, the compound was classed as inactive.
On the same count and under the same terms, the value for `C=CN1CCCC1=O` was “inactive”; that for `CCCc1ccccc1` was “inactive”.
On to `CC(=O)c1ccccc1`, for which the call was inactive.
Same read-out and setting: the result for `CCc1ccc(O)c(C(C)(C)C)c1` reads “inactive”; that for `c1ccc2cc3ccccc3cc2c1`, “inactive”.
Still for that read-out and setting: the value for `OC(CCl)CCl` was “inactive”.
For the compound `c1ccc2ncccc2c1`, the outcome was inactive.
For the compound `OC(Cn1cncn1)(Cn1cncn1)c1ccc(F)cc1F`, the call was inactive.
Take `O=C1CN(N=Cc2ccc([N+](=O)[O-])o2)C(=O)N1`: the outcome was inactive.
`CCCCC(CC)C(=O)OCCOCCOCCOC(=O)C(CC)CCCC` (configuration not stated): the outcome was inactive.
In the case of `NNC(=O)c1ccncc1`, the compound was classed as inactive.
